Whole data set: some 110,000 compounds, median “z-score” near -0.1, cut for the highest 2% near 2. What follows is part of a selection rich in the highest values, with near analogues and random picks from the rest. Activity calls are given as the source filed them.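 Rule for the calls: active = z-score in the third read window above 3 or below -3; inactive = the rest.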
What follows are compounds tested against Metabotropic glutamate receptor 8 (Rattus norvegicus) (UniProt P70579) (assay: mGluR8 Gi/Go-coupled signaling modulation – cell-based, rat, thallium flux, HTS, primary screen (AID 488969)). Conditions: HEK293 rat mGluR8, GIRK (G protein-gated inwardly rectifying potassium channel) thallium flux, FluoZin2; at 10 µM; stronger effect = higher value; submaximal glutamate (EC20) added with thallium.
Sequence of Metabotropic glutamate receptor 8 (Rattus norvegicus) (P70579 whole entry, looked up): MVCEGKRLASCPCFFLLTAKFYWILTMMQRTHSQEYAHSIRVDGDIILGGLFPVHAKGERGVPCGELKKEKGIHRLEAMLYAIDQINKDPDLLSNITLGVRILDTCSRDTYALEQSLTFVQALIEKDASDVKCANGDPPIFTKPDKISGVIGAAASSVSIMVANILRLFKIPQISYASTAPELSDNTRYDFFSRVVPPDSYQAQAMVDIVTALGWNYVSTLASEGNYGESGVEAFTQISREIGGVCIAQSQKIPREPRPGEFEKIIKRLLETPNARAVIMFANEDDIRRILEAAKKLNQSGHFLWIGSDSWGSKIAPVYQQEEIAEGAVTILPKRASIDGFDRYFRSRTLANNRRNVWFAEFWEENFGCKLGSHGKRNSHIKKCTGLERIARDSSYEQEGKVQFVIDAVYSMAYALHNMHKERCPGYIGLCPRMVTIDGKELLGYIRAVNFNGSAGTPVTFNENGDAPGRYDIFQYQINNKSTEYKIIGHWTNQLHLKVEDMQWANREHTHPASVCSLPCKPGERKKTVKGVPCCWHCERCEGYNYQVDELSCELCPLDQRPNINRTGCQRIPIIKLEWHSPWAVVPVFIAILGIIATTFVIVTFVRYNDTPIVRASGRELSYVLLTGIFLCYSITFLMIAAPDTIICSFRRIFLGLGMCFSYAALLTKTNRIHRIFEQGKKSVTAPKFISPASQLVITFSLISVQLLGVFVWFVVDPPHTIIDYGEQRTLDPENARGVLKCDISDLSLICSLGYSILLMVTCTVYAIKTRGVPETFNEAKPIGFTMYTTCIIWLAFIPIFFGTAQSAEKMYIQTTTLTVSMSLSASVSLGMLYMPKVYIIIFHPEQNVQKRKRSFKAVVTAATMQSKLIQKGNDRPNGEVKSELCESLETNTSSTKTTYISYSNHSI
Compound COc1ccc(OCC(=O)N/N=C/c2ccsc2)cc1 has a z-score of 0.604. For O=C(NCCc1ccc(Cl)cc1)C1CCC(=O)N1Cc1ccccc1Cl (stereo not given), the z-score was -0.0695. In the case of O=C(Nc1cnn(Cc2ccccc2)c1)c1nc2ncccn2n1, the z-score is reported as -0.222. In the case of Clc1cccc2sc(N3CCOCC3)nc12, the z-score is reported as 0.0232. In the case of CNc1nc(Cl)nc(NC(C)(C)C)n1, the z-score is reported as 7.77 (active). Compound Cc1c(NC(=O)CSc2ccc(Cl)cc2)cccc1-c1nc2ncccc2o1 has a z-score of -0.212. In the case of COc1cc(N)ccc1NC(=O)c1cccs1, the z-score is reported as -0.15. C=CCSc1nc2sc3c(c2c(=O)n1CC)CCc1ccccc1-3 was tested, and the z-score was 2.62. Work on O=C(Nc1cccc2ccccc12)c1ccccc1NS(=O)(=O)c1cccc2cccnc12 yielded a z-score of -0.0553. For C=C(C)CNC(=S)Nc1cccc2cnccc12, the z-score was 3.1 (active). Cc1ccccc1C(=O)Nc1nncs1 showed a z-score of -0.0319. Work on Cc1cccc(-n2c(O)c(C=NCc3ccccn3)c3ccccc3c2=O)c1 yielded a z-score of -0.159. With O=C1NC(=S)SC1=C1CCCCCC1 the z-score was 17.1 (active). CCS(=O)(=O)N1CCN(c2ccc(Cl)cc2[N+](=O)[O-])CC1 was tested, and the z-score was 0.325. In the case of CCN(CC)S(=O)(=O)c1cccc(S(=O)(=O)N2CCCCC2)c1, the z-score is reported as -0.121. For O=C1CC(C(=O)Nc2ccc(Br)cc2)C2(CCCC2)O1 (stereo not given), the z-score was 2.34. Compound Cc1c(NC(=O)C2CC=CCC2C(=O)O)c(=O)n(-c2ccccc2)n1C (stereo not given) has a z-score of 2.16. In the case of COc1ccc(/C=N/NC(=O)c2nc(-c3ccccc3)cc(-c3ccccc3)n2)cc1, the z-score is reported as 8.06 (active). NC(=O)c1oc2ccccc2c1NC(=O)c1nc2ccccc2s1 was tested, and the z-score was -0.927. O=C(CSCc1cnn(-c2ccccc2)c1-n1cccc1)NCc1ccc2c(c1)OCO2 was tested, and the z-score was 0.533. In the case of Cc1c(-n2c(=S)[nH]c3ccccc3c2=O)c(=O)n(-c2ccccc2)n1C, the z-score is reported as 0.153. For Oc1c(Cl)cc(Cl)cc1C=Nc1ccccc1N1CCCC1, the z-score was 0.0524. In the case of CC(=O)c1nc(N2C(=O)CC(Cc3cccc(C)c3)C2=O)sc1C (stereo not given), the z-score is reported as -0.395. CCn1c(=O)c(C(=O)NCCCO)c(O)c2ccccc21 was tested, and the z-score was 3.51 (active). For Cc1c(C2Nc3ccccc3C(=O)N2O)cnn1C (stereo not given), the z-score was 0.189. With Cn1c(NCC(O)CO)nc2c1c(=O)n(Cc1ccc(Cl)c(Cl)c1)c(=O)n2C (stereo not given) the z-score was -0.188. O=c1[nH]c2cccnc2n1Cc1ccccc1 showed a z-score of -0.166. For O=C(Nc1nncs1)C1COc2ccccc2O1 (stereo not given), the z-score was 0.542. With COc1ccc(C)cc1S(=O)(=O)N(C)CC(=O)NC1CCCC1 the z-score was -0.639. With COc1ccc(/C=C2\CCCc3c2nc2ccccc2c3C(=O)OCC(=O)c2c(N)n(C)c(=O)n(C)c2=O)cc1 the z-score was -0.224. With CCOC(=O)Cn1c(=N)n(Cc2ccccc2)c2ccccc21 the z-score was 0.46. O=C(OCCN1C(=O)CCC1=O)c1ccc(S(=O)(=O)N2CCCCC2)cc1 was tested, and the z-score was -1.06. O=C1CC(C(=O)Nc2ccccc2)C2(CCCCC2)O1 (stereo not given) was tested, and the z-score was -0.333. Work on N=c1nc(-c2ccccc2)ccn1O yielded a z-score of 2.64. Work on Cc1ccc(Nc2nc(Oc3ccc(=O)[nH]n3)nc(N(C)C)n2)cc1 yielded a z-score of -0.00557. In the case of CN(C)c1nc2ccccc2c(N)c1-c1ccccc1, the z-score is reported as 3.06 (active). CCOc1ccc(Cc2c(Cl)nc(SC)nc2N(C)C)cc1 was tested, and the z-score was -0.458. CC(=O)Nc1ccc(NC(=O)CSc2ccc(C(F)(F)F)cc2[N+](=O)[O-])cc1 was tested, and the z-score was -0.252. Work on Cc1c(Cl)cccc1NC(=S)/C(=C(\[O-])c1ccc(Cl)s1)[n+]1ccccc1 yielded a z-score of 2.24. Compound Cc1ccc(CNC(=O)C(=O)NCCCn2ccnc2)cc1 has a z-score of -0.281. Compound COCCn1c(SCC(=O)NCc2ccco2)nc2cccnc21 has a z-score of 0.0661. O=C(CSc1cc(Cl)ccc1Cl)NCC1CCCO1 (stereo not given) was tested, and the z-score was -0.0958. Compound Cc1ccc(OCC(=O)N2N=C(c3cccnc3)CC2(O)C(F)(F)F)cc1C (stereo not given) has a z-score of -0.105. Compound O=C(Nc1nnc(CSCc2ccc(F)cc2)s1)c1cccc([N+](=O)[O-])c1 has a z-score of -0.37. With CC(=O)C1=C(O)C(=O)N(c2cccc(C(=O)O)c2)C1c1ccc(F)cc1 (stereo not given) the z-score was -0.153. CCOC(=O)C1CCCN(Cc2cccs2)C1 (stereo not given) gave a z-score of -0.137. CCn1c(-c2cc(-c3ccc(OC(C)C)cc3)nc3ccccc23)n[nH]c1=S gave a z-score of 1.25. With CCOC(=O)C1=NN(C(=O)c2ccc(C)cc2)C(O)(c2ccc(Cl)cc2)C1 (stereo not given) the z-score was 10.4 (active). For Cc1cc(NC(=O)Nc2ccccc2)n(-c2ccccc2)n1, the z-score was 10.5 (active). O=C(NC(=S)Nc1cc(C(F)(F)F)ccc1Cl)c1ccccc1 showed a z-score of 1.04. In the case of O=C(Oc1ccc(N2C(=O)CCC2=O)cc1)c1ccco1, the z-score is reported as -0.374. Compound COc1cc(C2NC(=O)NC(C)=C2C(=O)NCc2ccccc2)c(Cl)cc1O (stereo not given) has a z-score of 0.0361. Work on CCCCCCOC(=O)C(C#N)c1nc2ccccc2nc1N1CCCCC1 (stereo not given) yielded a z-score of -0.00593. With CCCCNC(=S)Nc1ccc([N+](=O)[O-])cc1 the z-score was 2. CCn1cc(C2=NC(C)(C)CO2)c2ccccc21 gave a z-score of -0.521. CCc1ccccc1NC(=O)C(C#N)Cc1cccnc1 (stereo not given) showed a z-score of 0.345. Work on Cc1cc(C(=O)NC(=S)Nc2ccccc2N2CCCC2)ccc1[N+](=O)[O-] yielded a z-score of 0.156. With Cc1ccc(C)c(N2C(=O)CN=C2Nc2ccccc2Cl)c1 the z-score was -0.307. Work on COc1ccccc1-n1c(SCC(=O)NC2CCS(=O)(=O)C2)nc2cc([N+](=O)[O-])ccc21 (stereo not given) yielded a z-score of -0.116. CCNC(=S)NN=C1CCC(C(C)(C)C)CC1 (stereo not given) was tested, and the z-score was 0.883.
